In PubChem BioAssay (NCI):
Compounds without any hit were thinned out: in the full panel of roughly 83,000, 20% have a hit.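 Values shown are percent growth following 48 h exposure of cells in 96-well plates to a single concentration of compound; below 10 was considered active.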 The source made the active and inactive calls.

Columns and labels:
Assay in all cases: NCI-60 one-dose screen, 48 h (100 = growth as untreated, 0 = no growth, -100 = all killed)
Conditions in all cases: 10 µM unless noted
[1] = system: SK-MEL-2 melanoma
[2] = system: EKVX NSCLC
[3] = system: SN12C renal
[4] = system: UO-31 renal
[5] = system: TK-10 renal
[6] = system: ACHN renal
[7] = system: CAKI-1 renal
[8] = system: CCRF-CEM leukemia
[9] = system: MOLT-4 leukemia
[10] = system: SR leukemia
[11] = system: RPMI-8226 leukemia
[12] = system: OVCAR-8 ovarian
[13] = system: OVCAR-5 ovarian
[14] = system: OVCAR-4 ovarian
[15] = system: SK-OV-3 ovarian
[16] = system: IGROV1 ovarian
[17] = system: OVCAR-3 ovarian
[18] = system: HS 578T breast
[19] = system: NCI/ADR-RES ovarian

Measured: growth

Cc1cnc(C(=O)Nc2nc3ccc(S(=O)(=O)Nc4ccc(C5(C(F)(F)F)CC5)cc4)cc3[nH]2)cn1
inactive: [1] 37.9% | [2] 59.1% | [3] 34.5% | [4] 38.7% | [5] 32.1% | [6] 48.2% | [7] 22.6% | [8] 11.1% | [9] 20% | [10] 18.9% | [12] 25.8% | [13] 38.8% | [14] 32.9% | [15] 36.9% | [16] 31.4% | [19] 15.8%
active: [11] 6.96% | [17] -19.3% | [18] 8.52%

CN(C)c1ccc(Nc2c3ccccc3nc3cc(NC(=O)CCN4CCCC4)ccc23)cc1
active: [2] 9.96% | [3] -7.36% | [4] -53.1% | [5] -12.7% | [6] 1.64% | [7] -47.6% | [8] -15% | [9] -8.89% | [10] -19.3% | [11] -35.5% | [12] 4.51% | [14] -17.9% | [16] 1.29%
inactive: [1] 24% | [13] 11.5% | [15] 16.6% | [18] 19.8% | [19] 58.3%

COc1cc2cc(CN3CCN(c4nccc(-c5ccc6ccccc6c5)n4)CC3)c(=O)[nH]c2cc1OC
inactive: [1] 97.8% | [2] 94.5% | [3] 51.7% | [4] 74.9% | [5] 91% | [6] 75.7% | [7] 99.5% | [8] 49.1% | [9] 54.1% | [11] 61.2% | [12] 28.9% | [13] 102% | [14] 53.4% | [15] 99.6% | [16] 92% | [17] 39% | [18] 95.4% | [19] 85.9%
active: [10] -23.1%

COc1cc(/C=C/c2cc(O)c(C(C)=O)c(O)c2)cc2c1O[C@]1(C)CC[C@@H](O)C(C)(C)[C@H]1C2
inactive: [1] 31.4% | [2] 90.7% | [3] 82.5% | [4] 29.7% | [5] 94.7% | [6] 65% | [7] 45% | [8] 37.6% | [9] 20.2% | [10] 29.9% | [12] 67.7% | [13] 89.8% | [14] 90.8% | [15] 66.1% | [18] 25.4% | [19] 74.2%
active: [11] -7.38%

O=C1Nc2cc(-c3cccc(O)c3)ccc2/C1=C/c1ccc[nH]1
inactive: [2] 22.6% | [3] 15.5% | [5] 16.4% | [6] 11% | [8] 13.4% | [9] 15.4% | [12] 26.6% | [13] 19.4% | [19] 23.8%
active: [1] 3.73% | [4] -1.56% | [7] 5.88% | [10] 4.14% | [11] -15% | [15] 3.46% | [16] 8.78% | [17] -1.19% | [18] -4.18%

O=S(=O)(NCCNc1nccc(-c2c(-c3cccc(O)c3)nc3occn23)n1)c1ccc(C(F)(F)F)cc1
inactive: [1] 93.7% | [2] 105% | [3] 102% | [4] 93.9% | [5] 137% | [6] 84.4% | [7] 69.6% | [8] 106% | [9] 111% | [10] 110% | [11] 105% | [12] 102% | [13] 138% | [14] 118% | [15] 95.8% | [17] 113% | [18] 100% | [19] 105%

COc1cc2oc(-c3cccc(C(=O)Nc4ccccc4)c3)cc(=O)c2c(O)c1OC
inactive: [1] 65% | [2] 97.9% | [3] 74.8% | [4] 59.7% | [5] 60.8% | [6] 58% | [7] 48.9% | [8] 100% | [9] 99.7% | [10] 95.7% | [11] 83.5% | [12] 15.4% | [13] 94.4% | [15] 15% | [16] 85.4% | [17] 70.1% | [18] 11.1% | [19] 79.1%

CCN(CC)CCn1c(=O)c2cc(OC)c(OC)cc2c2ccc3cc4c(cc3c21)OCO4
inactive: [1] 93.2% | [2] 83.9% | [3] 32.9% | [4] 22.8% | [5] 67.6% | [6] 10.2% | [7] 17.3% | [12] 53.2% | [13] 64.9% | [15] 32.8% | [16] 29% | [17] 62.4% | [18] 64.3% | [19] 29.9%
active: [8] 2.85% | [9] -9.32% | [10] -14.9% | [11] 3.16%

C=C(C)[C@@H]1CC[C@]2(C(=O)N3CCN(C)CC3)CC[C@]3(C)[C@H](CC[C@@H]4[C@@]5(C)CC[C@H](OCCC#N)C(C)(C)[C@@H]5CC[C@]43C)[C@@H]12
inactive: [1] 97.7% | [2] 101% | [3] 90.7% | [4] 81.8% | [5] 106% | [6] 103% | [7] 99.8% | [8] 23% | [9] 59.7% | [11] 29.7% | [13] 129% | [14] 48.8% | [15] 109% | [17] 103% | [18] 104% | [19] 45.8%
active: [10] 3.86% | [12] 6.81%

COC(=O)CNC(=O)[C@]12CCC(C)(C)C[C@H]1C1=CC[C@@H]3[C@@]4(C)Cc5c([nH]c6ccccc56)C(C)(C)[C@@H]4CC[C@@]3(C)[C@]1(C)CC2
inactive: [1] 77.3% | [2] 88.6% | [3] 89.8% | [4] 65.3% | [5] 90.3% | [6] 49.1% | [7] 71.2% | [8] 87.3% | [9] 63.6% | [10] 83.3% | [11] 77% | [12] 85.2% | [13] 95.4% | [15] 82.6% | [16] 104% | [17] 93% | [18] 87.5% | [19] 89.6%

C=CC(=O)N[C@@H](/C=C/C(=O)OCC)Cc1ccc(-c2cc(Cl)cc(Cl)c2)cc1
active: [3] 3.95% | [5] 6.04% | [9] 1.95% | [10] 7.26% | [11] -2.44% | [19] 8.7%
inactive: [1] 14.1% | [2] 20% | [4] 14.2% | [6] 26.7% | [7] 35.9% | [8] 17.2% | [12] 16.8% | [13] 55.8% | [15] 26.7% | [16] 36.2% | [17] 13.5% | [18] 40.3%

CC(=O)c1ccc(NS(=O)(=O)c2cccc(C(=O)Nc3ccc(Br)cc3)c2)cc1
inactive: [1] 41% [25 µM] | [2] 34.2% [25 µM] | [3] 64.7% [25 µM] | [4] 53.8% [25 µM] | [5] 91.3% [25 µM] | [6] 73.3% [25 µM] | [7] 52.8% [25 µM] | [8] 61.6% [25 µM] | [9] 53.7% [25 µM] | [10] 87.8% [25 µM] | [11] 22% [25 µM] | [12] 67.3% [25 µM] | [13] 89.2% [25 µM] | [14] 63.6% [25 µM] | [15] 66.5% [25 µM] | [17] 70.9% [25 µM] | [18] 79.7% [25 µM] | [19] 48% [25 µM]

CCCCNC(=O)Oc1ccc(/C(=C(\C)c2ccccc2)c2ccc(OCCN3CCCCC3)cc2)cc1
inactive: [1] 72.7% | [2] 76.2% | [3] 70.7% | [4] 40.4% | [5] 85.3% | [6] 90.1% | [7] 46.9% | [8] 66.3% | [9] 53.8% | [11] 42.7% | [12] 71.9% | [13] 89.5% | [15] 71.6% | [16] 76.9% | [17] 64.7% | [18] 56.9% | [19] 63.1%
active: [10] 0.363%

CCCCCCCCCCCCCCCC[N+]1(C)CCN(SN2CC[N+](C)(CCCCCCCCCCCCCCCC)CC2)CC1
inactive: [1] 95.9% | [2] 82.3% | [3] 72.5% | [4] 76.9% | [5] 53.3% | [6] 66.2% | [7] 43.4% | [8] 48.1% | [9] 57.1% | [10] 26.8% | [11] 26.3% | [12] 67.2% | [13] 50% | [15] 124% | [17] 59.7% | [18] 88.2% | [19] 96.3%
active: [16] -18.9%

O=S(=O)(NCCNc1nccc(-c2c(-c3cccc(O)c3)nc3occn23)n1)c1ccccc1
inactive: [1] 61.3% | [2] 109% | [3] 72.7% | [4] 101% | [5] 130% | [6] 82.1% | [7] 78.3% | [8] 80.9% | [9] 94.2% | [10] 75.7% | [11] 92.8% | [12] 79.8% | [13] 117% | [14] 123% | [15] 97.2% | [18] 91.8% | [19] 112%

COc1cc(/C=N/O)nc(-c2ccccn2)c1
inactive: [1] 25.6% | [2] 23.4% | [3] 15.5% | [5] 35.3% | [7] 18.4% | [9] 12% | [11] 18.7% | [12] 17.6% | [13] 45.3% | [14] 22.2% | [15] 28.6% | [17] 18.2% | [18] 65%
active: [4] 3.15% | [6] 9.42% | [8] 9.2% | [10] 9.23% | [19] 4.37%
